From PubChem BioAssay
Tb PYK inh: T. brucei pyruvate kinase inhibition; Potency, µM (series often up to 76.8 µM), for inactives: at the top dose activity, negative = inhibition, actives largely listed as inhibitors; AID 624173; TbPYK enzyme, Kinase-Glo Plus ATP luminescence, 45 min; Q57TT1; 410,000 tested, 0.12% active; note: nearly all actives have a fitted effect of over 50% in size
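ADP (130 uM final) triggers the TbPYK reaction after compound addition; incubation is 45 min at room temperature. Kinase-Glo Plus is then added and luminescence imaged. Normalized data are fitted to concentration-effect curves.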
AmpC detergent: inhibitors of E. coli AmpC beta-lactamase with detergent; Potency, µM (top dose mostly 114 µM), without a hit: top-dose activity change, negative = inhibition, most hits filed as inhibitors; 370,000 tested, 0.041% active; P00811; AmpC hydrolysis of nitrocefin, absorbance 480 nm, 0.01% Triton;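 note: 0% = no-compound wells and -100% = no-enzyme wells; nearly all actives have a fitted effect of over 25% in size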
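AmpC (5.3 nM in the dispensed reagent) in 20 mM phosphate pH 7.0 with 0.01% (detergent screen) or 0.0001% Triton X-100 was preincubated with compounds for 15 min at room temperature. Nitrocefin was then added from an 800 uM solution, and hydrolysis was followed at 480 nm.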
AmpC inh no detg: inhibitors of E. coli AmpC beta-lactamase without detergent | P00811 | AmpC nitrocefin hydrolysis, absorbance 480 nm, 0.0001% Triton | Potency, µM (series often up to 57.1 µM), for inactives: at the top dose activity change, negative = inhibition, usual class: inhibitors | 330,000 tested, 0.52% active;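 note: plate controls were no compound for no effect and no enzyme for full effect; nearly all actives have a fitted effect of over 20% in size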
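20 mM phosphate pH 7.0 + 0.01% (detergent screen) or 0.0001% Triton X-100; 5.3 nM AmpC reagent; cpd preinc 15 min RT; nitrocefin (800 uM stock) to start; A480 q20 s × 4 min; Activity was normalised to no-enzyme and no-compound control wells.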
Giardia FBPA inh-1: inhibitors of Giardia lamblia fructose-1,6-bisphosphate aldolase | A8B2U2 | purified Giardia FBPA | Potency, µM (series often up to 59.6 µM), for inactives: top-dose activity, negative = inhibition, actives largely listed as inhibitors | 290,000 tested, 0.71% active | AID 2451; note: nearly all actives have a fitted effect of over 55% in size
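Giardia FBPA (40 nM reagent) was preincubated 10 min at RT with compound (up to 57.5 uM final), then substrate plus GAPDH/TPI/NAD/arsenate coupling system with diaphorase/resazurin was added; resorufin fluorescence (525/598 nm) was read after 20 min.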
RE007 growth inh: less growth of the S. pombe RE007 Vpr strain; 360,000 tested, 0.21% active; S. pombe RE007 Vpr strain, BacTiter-Glo ATP luminescence, 24 h; AID 651644; Potency, µM (top dose mostly 92.2 µM), inactives show top-dose activity change, negative = less growth, most hits filed as inhibitors; active = well fitted falling curve with a large enough effect; inconclusive = small, poorly fitted or top-dose-only effect; inactive = no such curve, though single readings can be large or run the other way; note: nearly all actives have a fitted effect of over 50% in size
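Fission yeast RE007 carrying one integrated HIV-1 vpr copy, seeded at OD 0.01 in PMG+AL medium with 23 nL pinned compound. Grown 24 h at 30 degrees; viability read by BacTiter-Glo luminescence after 5 min.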
LmPK inhibitor: LmPK (Leishmania mexicana) enzyme inhibition; Q27686; purified LmPK, Kinase-Glo ATP luminescence, 1 h; Potency, µM (titrated, usually from 57.5 µM), inactives show at the top dose activity change, negative = inhibition, most hits filed as inhibitors; 290,000 tested, 0.37% active; AID 1721
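Purified LmPK (0.1 nM) converted ADP (0.1 mM) to ATP with PEP (0.5 mM) in imidazole buffer pH 7.2 with KCl and MgCl2, 1 h at room temperature. ATP was read by Kinase-Glo luminescence; data normalized to uninhibited and no-enzyme controls.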
Giardia growth: blocks growth of Giardia lamblia trophozoites | shares compounds with Giardia FBPA inh-1 | Giardia lamblia trophozoite growth inhibition | Potency, µM (series often up to 57.5 µM), inactives show at the top dose activity change, negative = inhibition, usual class: inhibitors | 1,500 tested, 5% active | AID 2785;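 note: trophozoites exposed to compound for 48 h at 37 °C; nearly all actives have a fitted effect of over 70% in size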
Mammalian tox: toxic to mammalian cells in Giardia aldolase counter-screen | shares compounds with Giardia FBPA inh-1 | mammalian cell viability counter-screen, qHTS | 1,500 tested, 4% active | Potency, µM (titrated, usually from 57.5 µM), inactives show at the highest dose viability change, negative = toxicity, usual class: inhibitors | AID 2786;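 note: Chinese hamster ovary cells used as mammalian cytotoxicity surrogate; viability measured as cellular ATP by luminescence; compound exposure lasted 48 h before reading; nearly all actives have a fitted effect of over 60% in size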
Giardia FBPA inh-2: confirmation of Giardia fructose-bisphosphate aldolase inhibitors. Potency, µM (doses to about 57.5 µM), without a hit: at the highest dose activity change, negative = inhibition, actives largely listed as inhibitors. 1,500 tested, 5% active. AID 2787. shares compounds with Giardia FBPA inh-1. purified Giardia aldolase enzyme activity, qHTS; note: nearly all actives have a fitted effect of over 45% in size
Rabbit FBPA inh: selectivity test for Giardia aldolase inhibitors: rabbit aldolase | 1,500 tested, 4% active | AID 2794 | shares compounds with Giardia FBPA inh-1 | Rabbit muscle FBPA enzyme inhibition, selectivity counter-screen | Potency, µM (highest dose often 57.5 µM), for the others: at the top dose activity, negative = inhibition, most hits filed as inhibitors; note: nearly all actives have a fitted effect of over 60% in size
Target sequence (P00883 whole entry, looked up): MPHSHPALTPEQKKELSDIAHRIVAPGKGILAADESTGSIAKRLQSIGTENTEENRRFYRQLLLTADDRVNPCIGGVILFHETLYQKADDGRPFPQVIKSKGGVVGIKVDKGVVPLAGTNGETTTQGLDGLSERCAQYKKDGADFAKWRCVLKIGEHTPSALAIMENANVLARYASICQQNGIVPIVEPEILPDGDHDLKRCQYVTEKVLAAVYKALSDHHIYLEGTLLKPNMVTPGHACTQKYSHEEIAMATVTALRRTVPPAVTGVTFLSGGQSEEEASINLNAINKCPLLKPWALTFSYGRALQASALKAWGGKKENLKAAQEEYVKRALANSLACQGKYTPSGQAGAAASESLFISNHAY
GAPDH counter: counter-screen for Giardia aldolase inhibitors: GAPDH coupling enzyme. shares compounds with Giardia FBPA inh-1. GAPDH coupling enzyme counterscreen, biochemical, qHTS. Potency, µM (series often up to 57.5 µM), for the others: top-dose activity change, negative = inhibition, most hits filed as inhibitors. 1,500 tested, 6% active. AID 2795; note: nearly all actives have a fitted effect of over 55% in size
* marks the source's active call; other numbers are inactive results; [ ] = another dose, or the depositor's remark. Sampled rows, rich in hits. Any-hit rate of the full collection: about 1.4%. Unless noted, calls come from the whole dose curve; as a rule, active = well fitted curve in the direction sought with a large enough effect; inconclusive = small, poorly fitted or top-dose-only effect, or another doubt; inactive = no such curve, though single readings can be large; an effect the other way counts as inactive or inconclusive. Unless noted, % is set by controls: 0 for no effect and ±100 for the full control effect; potency is the fitted concentration of half-maximal effect.

How did CCOC(=O)c1c(O)c(O)c(C(=O)OCC)n1-c1ccccc1 do in these assays?
Tb PYK inh: -10%; AmpC detergent: 3%; AmpC inh no detg: -24%; Giardia FBPA inh-1: 20µM*; RE007 growth inh: -12%; LmPK inhibitor: 1%; Giardia growth: 19%; Mammalian tox: -7%; Giardia FBPA inh-2: -16%; Rabbit FBPA inh: -27%; GAPDH counter: -18%

What do the screens show for `CC(C)N(C)Cc1cn(C)nc1-c1ccc(Oc2ccccc2)cc1`?
Tb PYK inh: 3%; AmpC detergent: -12%; AmpC inh no detg: 0%; Giardia FBPA inh-1: 14%; RE007 growth inh: -1%; LmPK inhibitor: 4%

How did CCOC(=O)c1cc(-c2ccccc2)n(CC(=O)NCc2ccccc2OC)c1C do in these assays?
Tb PYK inh: 1%; AmpC detergent: 6%

What do the screens show for `Cc1nnc(SCC2=C(C(=O)O)N3C(=O)C(NC(=O)Cn4ncc(Cl)c4C)C3SC2)s1` (stereo not drawn)?
Tb PYK inh: -13%; AmpC detergent: -1%; AmpC inh no detg: -17%; Giardia FBPA inh-1: 20µM*; RE007 growth inh: -6%; LmPK inhibitor: 37%; Giardia growth: -21%; Mammalian tox: -4%; Giardia FBPA inh-2: -8%; Rabbit FBPA inh: -5%; GAPDH counter: 0%

Results for Cc1ccc(C)c(NC(=S)Nc2ncccc2C)c1 ?
Tb PYK inh: -7%; AmpC detergent: 4%; AmpC inh no detg: -8%; Giardia FBPA inh-1: inconclusive; RE007 growth inh: 6%; LmPK inhibitor: -1%

Results for Cc1ccc(CN2CCCC(C(=O)N3CCCC3)C2)cc1 (stereo not drawn) ?
Tb PYK inh: 0%; AmpC detergent: 1%; AmpC inh no detg: -6%; Giardia FBPA inh-1: 25µM*; RE007 growth inh: -9%; LmPK inhibitor: -4%; Giardia growth: -4%[10.4 µM]; Mammalian tox: 9%; Giardia FBPA inh-2: 6%; Rabbit FBPA inh: 8%; GAPDH counter: 5%

Results for COc1ccc(NC(=O)Nc2ccc(N3CCOCC3)c3nonc23)c(OC)c1 ?
Tb PYK inh: 0%; AmpC detergent: inconclusive; AmpC inh no detg: 1%; Giardia FBPA inh-1: 5µM*; RE007 growth inh: -6%; LmPK inhibitor: 1%; Giardia growth: inconclusive; Mammalian tox: -11%; Giardia FBPA inh-2: -20%; Rabbit FBPA inh: -4%; GAPDH counter: -2%

What do the screens show for `Cc1cccc(C)c1NC(=O)CSc1nnc(-c2ccco2)c(-c2ccco2)n1`?
Tb PYK inh: inconclusive; AmpC detergent: -1%; AmpC inh no detg: -28%; Giardia FBPA inh-1: 7.9µM*; RE007 growth inh: 8%; LmPK inhibitor: 13%; Giardia growth: 0%[10.4 µM]; Mammalian tox: 15%; Giardia FBPA inh-2: inconclusive; Rabbit FBPA inh: -23%; GAPDH counter: inconclusive
